Screens deposited in PubChem by National Center for Advancing Translational Sciences (NCATS).
Vif-APOBEC3F blk = qHTS for Inhibitors of Vif-A3F Interactions: qHTS; hit rate 0.2% among 390,000; Potency, µM (doses to about 46.1 µM), for inactives: at the top dose activity, negative = active; HeLa A3F-eYFP + Vif (tagged APOBEC3F with the HIV-1 protein that degrades it), YFP fluorescence increase; also: % of control where 0% means no effect; nearly all actives have a fitted effect of over 65% in size
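Fluorescence increase (Ex 488/Em 500-530) after overnight compound treatment at 37 deg C flags inhibition of Vif-driven A3F-eYFP loss in stable HeLa A3F-eYFP/Vif cells seeded overnight beforehand.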
PINK1 expr mod = A Quantitative High throughput Screen to Identify Chemical Modulators of PINK1 Expression. hit rate 0.2% among 410,000. PINK1 immunofluorescence, high-content cytometry, 24 h. Potency, µM (titrated, usually from 76.6 µM), for inactives: at the top dose activation (PINK1 increase), most hits filed as activators; active = well fitted activation curve with a large enough effect; inconclusive = small, poorly fitted or top-dose-only effect; cell line not stated here; also: % of control where 0% means no effect; nearly all actives have a fitted effect of over 65% in size
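Compound titrations (5 concentrations, 24 h) on a stable cell line; DMSO and CCCP controls. Endpoint: fixed-cell PINK1 immunofluorescence with mitochondrial, cell and nuclear markers, scanned by microplate cytometer.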
Vif-A3G inh = qHTS for Inhibitors of Vif-A3G Interactions: qHTS. DNA dC->dU-editing enzyme APOBEC-3G (Homo sapiens), Q9HC16. HeLa A3G-eYFP + Vif (tagged APOBEC3G with the HIV-1 protein that degrades it), YFP fluorescence, overnight. Potency, µM (top dose mostly 46.1 µM), without a hit: top-dose activity, negative = active, actives largely listed as inhibitors. hit rate 0.076% among 410,000; also: % is scaled to controls: 0 for no effect and ±100 for the full control effect; nearly all actives have a fitted effect of over 60% in size
Target sequence (Q9HC16 whole entry, looked up): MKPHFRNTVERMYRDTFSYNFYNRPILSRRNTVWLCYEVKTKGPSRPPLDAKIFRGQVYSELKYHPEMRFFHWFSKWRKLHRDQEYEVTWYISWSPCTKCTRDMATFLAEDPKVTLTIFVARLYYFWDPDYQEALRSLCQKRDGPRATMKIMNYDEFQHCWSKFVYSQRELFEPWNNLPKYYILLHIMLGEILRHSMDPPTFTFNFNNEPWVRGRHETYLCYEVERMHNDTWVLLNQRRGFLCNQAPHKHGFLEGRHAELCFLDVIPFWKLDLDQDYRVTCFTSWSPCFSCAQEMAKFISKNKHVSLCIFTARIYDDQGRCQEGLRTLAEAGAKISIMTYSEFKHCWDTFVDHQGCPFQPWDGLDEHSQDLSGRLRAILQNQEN
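HeLa cells stably expressing Vif and C-terminally eYFP-tagged A3G, seeded overnight at 37 deg C, then exposed to compound by pintool overnight at 37 deg C. Rise in yellow fluorescence (Ex 488/Em 500-530, Acumen) marks blocked Vif-driven A3G degradation.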
GLS inhibitor = qHTS for Inhibitors of Glutaminase (GLS) | Potency, µM (highest dose often 45.5 µM), for the others: top-dose activity change, negative = inhibition, usual class: inhibitors | GLS enzymatic activity, qHTS titration | AID 624170, 2012 | hit rate 0.21% among 410,000; also: % is scaled to controls: 0 for no effect and ±100 for the full control effect
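Coupled fluorescence readout: glutamate oxidase/HRP/Amplex Red detect glutamate formed by hKGA from L-glutamine (1 mM solution added). Buffer 45 mM KH2PO4 pH 8.2, 0.02% Tween-20; reads at t0 and 30 min RT.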
Epigenetic reg = Quantitative High-Throughput Screen for Regulators of Epigenetic Control. Potency, µM (series often up to 53.9 µM), inactives show at the top dose GFP activation, hits mostly activators. murine LDR cells, GFP reporter derepression, 30 h. hit rate 0.2% among 280,000. AID 1865, 2009; also: % of control where 0% means no effect; nearly all actives have a fitted effect of over 60% in size
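Derepression of a silenced CMV-GFP reporter in murine LDR cells is scored by enumerating GFP-positive cells with a laser-scanning microplate cytometer after 30 hours of treatment at 37 C.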
* marks the source's active call; other numbers are inactive results; [ ] = dose if it differs, or a comment. This is a sample that favours compounds with a hit; in the whole collection about 0.7% have one here. Unless noted, calls follow the shape of the dose curve; as a rule, active = well fitted curve in the direction sought with a large enough effect; inconclusive = small, poorly fitted or top-dose-only effect, or another doubt; inactive = no such curve, though single readings can be large; an effect the other way counts as inactive or inconclusive. Potency is read from the fitted curve at half-maximal effect.

How did Cc1ccc(S/C=C\C(=O)c2ccccc2)cc1 do in these assays?
Vif-APOBEC3F blk: -7%; PINK1 expr mod: 13µM*; Vif-A3G inh: inconclusive; GLS inhibitor: -18%; Epigenetic reg: 3%

Results for CN(CCC#N)C(=O)COC(=O)c1c2c(nc3ccccc13)/C(=C/c1ccco1)CC2 ?
Vif-APOBEC3F blk: -8%; PINK1 expr mod: 2%; Vif-A3G inh: -13%; GLS inhibitor: 6.3µM*; Epigenetic reg: 0%

How did Cc1cnc(-n2ncc(C(=O)N(C)C3CCOC3)c2-c2cccs2)nc1-c1ccc(F)cc1 (stereo not drawn) do in these assays?
PINK1 expr mod: 0%

What do the screens show for `Cc1cccc2cc(CNCCCN3CCCC3=O)c(N3CCN4CCCC4C3)nc12` (stereo not drawn)?
PINK1 expr mod: 1%

What do the screens show for `COC(=O)[C@@H]1CCCN1C(=O)c1c(OC)cc(=O)n2c1CCN(Cc1ccc(C)o1)CC2`?
PINK1 expr mod: 0%

Results for O=C(N/N=C/c1ccc([N+](=O)[O-])o1)c1cc2c(ccc3ccccc32)o1 ?
Vif-APOBEC3F blk: 7.9µM*; PINK1 expr mod: 8%; Vif-A3G inh: inconclusive; GLS inhibitor: -5%; Epigenetic reg: inconclusive

How did CC(C)C(=O)NCC1CCC2(CCN(Cc3ccc(-c4ccccc4Cl)o3)CC2)O1 (stereo not drawn) do in these assays?
PINK1 expr mod: -1%

What do the screens show for `COCCN(C)C(=O)c1cnn(-c2nccc(-c3cc(OC)ccc3OC)n2)c1C`?
PINK1 expr mod: 0%

What do the screens show for `CN(C)c1ccc(/C=N/N(CCO)C2=NS(=O)(=O)c3ccccc32)cc1`?
Vif-APOBEC3F blk: 22µM*; PINK1 expr mod: 16%; Vif-A3G inh: 5%; GLS inhibitor: -3%

What do the screens show for `COc1ccc(N2Cc3cccc(C(=O)Nc4cc(C)cc(C)c4)c3C2=O)cc1`?
Vif-APOBEC3F blk: -11%; PINK1 expr mod: 0%; Vif-A3G inh: 0%; GLS inhibitor: 6%; Epigenetic reg: 2%

Results for Cc1ccc(NC(=O)C(OC(=O)c2cc(C)oc2C)c2ccccc2)cc1 (stereo not drawn) ?
Vif-APOBEC3F blk: -11%; PINK1 expr mod: 14%; Vif-A3G inh: -1%; GLS inhibitor: 0%; Epigenetic reg: 0%

How did Cc1cccc(C=Nc2ccccc2C(N)=O)c1 do in these assays?
Vif-APOBEC3F blk: -15%; PINK1 expr mod: 12%[38.3 µM]; Vif-A3G inh: 10µM*; GLS inhibitor: 17%; Epigenetic reg: -1%

What do the screens show for `CC(=O)c1ccc(F)c(-c2cc(C)cc3c2OC(CNC(=O)C[C@@H]2C[C@@H](C)NC(=S)N2)C3)c1` (stereo partly drawn)?
PINK1 expr mod: 0%

Results for O=C1CCCC2=C1C(c1ccc(O)c(O)c1)Nc1ccc3ccccc3c12 (stereo not drawn) ?
Vif-APOBEC3F blk: -2%; PINK1 expr mod: 7%; Vif-A3G inh: -9%; GLS inhibitor: inconclusive

Results for Cc1ccc(Oc2nc3c(C)cccn3c(=O)c2/C=C(\C#N)C(N)=O)cc1 ?
Vif-APOBEC3F blk: -9%; PINK1 expr mod: 6%; Vif-A3G inh: 0%; GLS inhibitor: 4%; Epigenetic reg: -1%

Results for O=[N+]([O-])c1ccc(N2CCN(c3ccc(O)cc3)CC2)cn1 ?
Vif-APOBEC3F blk: -6%; PINK1 expr mod: 0%; Vif-A3G inh: 0%; GLS inhibitor: 10µM*

How did COc1ccccc1-c1ccnc(-n2ncc(C(=O)NCCc3ccccn3)c2C)n1 do in these assays?
PINK1 expr mod: 0%

What do the screens show for `COc1cccc(CCNc2ncnc3sc(C(=O)N4CCOCC4)c(C)c23)c1`?
PINK1 expr mod: -1%

How did CCOC(=O)NC(=O)/C(C#N)=N\Nc1cccc(Cl)c1 do in these assays?
Vif-APOBEC3F blk: 9%; PINK1 expr mod: 16µM*; Vif-A3G inh: 0%; GLS inhibitor: 7%; Epigenetic reg: -5%

What do the screens show for `COC(c1ccc2c(c1)CN(C(=O)Cn1nc(C)c3ccccc3c1=O)CCO2)C1CCCCC1` (stereo not drawn)?
PINK1 expr mod: 1%

How did O=C(CCCCCn1c(=O)[nH]c2ccccc2c1=O)NCc1ccccc1 do in these assays?
Vif-APOBEC3F blk: 0%; PINK1 expr mod: 0%; Vif-A3G inh: -4%; GLS inhibitor: 8.9µM*; Epigenetic reg: 0%

What do the screens show for `Cc1cc(Br)ccc1SCC(=O)OC/C(O)=C(\C#N)c1nc2ccccc2[nH]1`?
Vif-APOBEC3F blk: 25µM*; PINK1 expr mod: 13%; Vif-A3G inh: -6%; GLS inhibitor: 4%; Epigenetic reg: 15%

Results for COc1cc(/C=C(/C(=O)c2cccs2)c2nc3ccccc3[nH]2)ccc1O ?
Vif-APOBEC3F blk: -15%; PINK1 expr mod: -46%[38.3 µM]; Vif-A3G inh: 10µM*; GLS inhibitor: 19%; Epigenetic reg: 6%

Results for O=C(O)Cn1c2ccccc2c2nc3ccccc3nc21 ?
Vif-APOBEC3F blk: 8.9µM*; PINK1 expr mod: 1%; Vif-A3G inh: inconclusive; GLS inhibitor: -4%

Results for Fc1cccc(F)c1/C=N/NC(=S)Nc1cccnc1 ?
Vif-APOBEC3F blk: inconclusive; PINK1 expr mod: 0%; Vif-A3G inh: -1%; GLS inhibitor: -13%; Epigenetic reg: inconclusive

How did C=CCN1C(=O)/C(=C/c2ccc(O)c(OC)c2)S/C1=N/c1nccs1 do in these assays?
Vif-APOBEC3F blk: 32µM*; PINK1 expr mod: -3%; Vif-A3G inh: inconclusive; GLS inhibitor: 17%; Epigenetic reg: 2%

What do the screens show for `Cc1cccn2c(=O)c(/C=C(\C#N)c3nc4ccccc4s3)c(Oc3ccc(Br)cc3)nc12`?
Vif-APOBEC3F blk: 7%; PINK1 expr mod: 4%; Vif-A3G inh: 4%; GLS inhibitor: -1%; Epigenetic reg: 0%

Results for O=C(Nc1ccc2ccccc2c1)c1ccccc1O ?
Vif-APOBEC3F blk: 1%; PINK1 expr mod: 14µM*; Vif-A3G inh: -6%; GLS inhibitor: 8%

Results for CCC/C=N/NC(=O)c1[nH]c2c([N+](=O)[O-])cccc2c1C ?
Vif-APOBEC3F blk: 9%; PINK1 expr mod: 11%; Vif-A3G inh: 7.1µM*; GLS inhibitor: 7%; Epigenetic reg: -1%

Results for O=C(O)c1cc(C(=O)O)cc(-c2ccc(/C=c3/sc4nc5ccccc5n4c3=O)o2)c1 ?
Vif-APOBEC3F blk: inconclusive; PINK1 expr mod: inconclusive; Vif-A3G inh: -11%; GLS inhibitor: 0%; Epigenetic reg: 0%

How did N=c1c(C(=O)NCc2ccco2)cc2c(=O)n3ccccc3nc2n1Cc1ccc(Cl)cc1 do in these assays?
Vif-APOBEC3F blk: -38%; PINK1 expr mod: -3%; Vif-A3G inh: -9%; GLS inhibitor: -22%; Epigenetic reg: 7.1µM*
